Laboratory results from PubChem BioAssay (NCI).
Compounds without any hit were thinned out: in the full panel of roughly 79,000, 15% have a hit. Unmarked numbers belong to inactive results. The source made the active and inactive calls. Rule as the data show it: active = growth inhibition above about 70%; inactive = the rest.

Experiments:
[1] = NCI Yeast Anticancer Drug Screen. Data for the rad50 strain (AID 155);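 also: 0% = growth of vehicle-only cultures of the same strain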; conditions: S. cerevisiae rad50 strain growth inhibition, hits give high values
How it was run: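 Growth of the mutant yeast was measured after compound exposure and referenced to vehicle-treated cultures.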

[2] = NCI Yeast Anticancer Drug Screen. Data for the mec2-1 strain (AID 157); conditions: S. cerevisiae mec2-1 strain, hits give high values
How it was run: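 Cells of the genetically defined mec2-1 yeast strain are incubated with test compound. Inhibition of growth is calculated against vehicle-treated controls.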

[3] = NCI Yeast Anticancer Drug Screen. Data for the sgs1 mgt1 strain (AID 161);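 also: 0% = growth of cultures given vehicle only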; conditions: S. cerevisiae sgs1 mgt1 strain, hits give high values
How it was run: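 Inhibition of yeast growth, normalised to vehicle-treated controls, is reported for a strain bearing genetic alterations in DNA damage repair.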

[4] = NCI Yeast Anticancer Drug Screen. Data for the cln2 rad14 strain (AID 165);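 also: 0% = growth equal to vehicle treated cultures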; conditions: S. cerevisiae cln2 rad14 strain, hits give high values
How it was run: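 The screen exposed genetically defined yeast (cln2 rad14) to test compounds and scored growth inhibition relative to vehicle-treated controls.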

[5] = NCI Yeast Anticancer Drug Screen. Data for the bub3 strain (AID 167); conditions: S. cerevisiae bub3 mutant strain, hits give high values
How it was run: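 Whole-cell yeast assay. The mutant strain was incubated with compounds, and growth inhibition was determined by comparison with vehicle-treated cells.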

[6] = NCI Yeast Anticancer Drug Screen. Data for the mlh1 rad18 strain (AID 175); conditions: S. cerevisiae mlh1 rad18 strain growth inhibition, hits give high values
How it was run: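 Compound-treated yeast growth, normalised to vehicle controls. Strain bears defined DNA repair mutations.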

[7] = at 5.0 µM (retest, dose inferred, filed as 0.5)
[8] = at 50.0 µM (retest, dose inferred, filed as 5.0)

Row | Compound | growth inhibition [1, 7] | growth inhibition [1, 8] | growth inhibition ([1]; at 50.0 µM) | growth inhibition [2, 7] | growth inhibition [2, 8] | growth inhibition ([2]; at 50.0 µM) | growth inhibition [3, 7] | growth inhibition [3, 8] | growth inhibition ([3]; at 50.0 µM) | growth inhibition [4, 7] | growth inhibition [4, 8] | growth inhibition ([4]; at 50.0 µM) | growth inhibition [5, 7] | growth inhibition [5, 8] | growth inhibition ([5]; at 50.0 µM) | growth inhibition [6, 7] | growth inhibition [6, 8] | growth inhibition ([6]; at 50.0 µM)
1 | CCN(CC)CCNc1ccc(C)c2sc3cccc(O)c3c(=O)c12 | 86% (active) | 99% (active) | 99.2% (active) | 3% | 72% (active) | 99.7% (active) | 15% | 96% (active) | 99.5% (active) | 2% | 85% (active) | 55.5% | 10% | 96% (active) | 99.5% (active) | 12% | 99% (active) | 99.3% (active)
2 | CCCCCCCCCCCCCCCCCC(=O)OC(C)CCC1CCCO1 (configuration not stated) | 4% | -6% | 26.4% | 1% | 0% | 12.8% | 5% | 11% | 5.9% | 5% | 3% | 0.1% | 1% | -2% | -5.95% | 1% | -58% | 13%
3 | CN(C)C(C)(C)CCNc1c2ccccc2nc2cccc([N+](=O)[O-])c12 | 96% (active) | 97% (active) | 96% (active) | 98% (active) | 100% (active) | 94.6% (active) | 98% (active) | 99% (active) | 96.7% (active) | 98% (active) | 99% (active) | 94.5% (active) | 96% (active) | 99% (active) | 97.2% (active) | 98% (active) | 100% (active) | 98% (active)
4 | COC1OC(CBr)C(OC(C)=O)C(OC(C)=O)C1OC(C)=O (configuration not stated) | 7% | -3% | 5.9% | 5% | 3% | 13.2% | 8% | 3% | -3.6% | 5% | 30% | 8.7% | 6% | 3% | 82.3% (active) | -2% | 2% | 18.9%
